Compounds with a hit are over-represented: about 2.7% of the library has one in this group of screens.
LDHA block: blocks human lactate dehydrogenase A; P00338; purified LDHA, NADH/diaphorase-resazurin fluorescence; active compounds read low; activity change, % (values are at about 110 or 230 µM); 480,000 compounds, 0.15% hits; AID 1347041; in the data active means activity change below about -30%; inconclusive means mostly about -25% to -30%
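LDH5 2 nM; NADH 0.06 mM, pyruvate 0.2 mM; 200 mM Tris pH 7.4, EDTA, Tween-20; 5 min RT. Detection: diaphorase 0.133 mg/mL + resazurin 37 µM, fluorescence ex540/em590 at 0 and 20 min; normalized to enzyme-free and DMSO wells.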
Nrf2 ARE act: activates Nrf2 signaling; AREc32 ARE-luciferase reporter (MCF7-derived line), luminescence, 24 h; Potency, µM (titrated, usually from 46.1 µM), most hits filed as activators; AID 624171; 410,000 compounds, 0.31% hits; further: nearly all actives have a fitted effect of over 65% in size
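AREc32 cells carrying an ARE-driven firefly luciferase reporter were seeded at 1000 cells/well in OPTI-MEM with 5% FBS, then exposed to compound for 24 hr at 37 deg C. Luminescence was read with Steady-Glo after 30 min at RT.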
IDH1 R132H inh: blocks human mutant IDH1 R132H enzyme; O75874; IDH1-R132H enzyme, NADPH consumption, diaphorase/resazurin fluorescence; Potency, µM (titrated, usually from 76.6 µM), actives largely listed as inhibitors; 390,000 compounds, 0.093% hits; AID 602179; further: nearly all actives have a fitted effect of over 65% in size
Target sequence (O75874 whole entry R132H, stated change not applied): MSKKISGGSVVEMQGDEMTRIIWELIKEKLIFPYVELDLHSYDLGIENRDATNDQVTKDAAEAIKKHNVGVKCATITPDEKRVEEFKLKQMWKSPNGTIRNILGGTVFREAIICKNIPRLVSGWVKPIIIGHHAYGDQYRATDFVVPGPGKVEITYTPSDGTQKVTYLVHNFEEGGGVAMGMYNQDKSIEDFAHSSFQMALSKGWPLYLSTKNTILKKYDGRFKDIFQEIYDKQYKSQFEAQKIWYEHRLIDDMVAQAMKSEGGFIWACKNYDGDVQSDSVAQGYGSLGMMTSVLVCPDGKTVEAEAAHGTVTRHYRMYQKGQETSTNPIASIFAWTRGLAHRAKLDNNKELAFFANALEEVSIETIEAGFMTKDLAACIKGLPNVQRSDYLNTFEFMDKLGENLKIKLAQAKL
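IDH1-R132H (0.5 ug/mL dispensed) in pH 7.5 Tris buffer was preincubated 30 min with compound, then given a substrate mix of 0.016 mM NADPH and 2 mM alpha-KG for 80 min at room temperature; remaining NADPH was read by diaphorase/resazurin fluorescence.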
A549 viability: A549 cytotoxicity, counter-screen for Nrf2 inhibitors. A549 ARE-Fluc cells, CellTiter-Fluor viability, 18-24 h. 390,000 compounds, 0.16% hits. Potency, µM (top dose mostly 46 µM), actives largely listed as inhibitors
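A549 ARE-Fluc cells in 5% FBS OPTI-MEM, 5000 cells/well, rested 2 h then exposed to compounds in concentration-response for 18-24 h at 37 °C. Viability by CellTiter-Fluor fluorescence (Ex 405/Em 525) after 30 min; luciferase luminescence (BugLite, 15 min, RT) read afterwards.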
Nrf2 block: inhibitors of Nrf2 signaling | A549 ARE-Fluc reporter, luciferase luminescence, 18-24 h | Potency, µM (top dose mostly 46 µM), most hits filed as inhibitors | 360,000 compounds, 2.1% hits; further: nearly all actives have a fitted effect of over 60% in size
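A549 ARE_Fluc cells, 5000/well, 5% FBS OPTI-MEM; compounds in dose-response, 18-24 h at 37 °C/5% CO2; CellTiter-Fluor viability read (Ex 405/Em 525), then BugLite luciferase luminescence = Nrf2 activity.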
12-LOX inh: blocks human arachidonate 12S-lipoxygenase; purified 12hLO, xylenol orange hydroperoxide absorbance; Potency, µM (doses to about 108 µM), usual class: inhibitors; 580,000 compounds, 1.1% hits
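Purified human 12hLO (150 nM final) in 25 mM Hepes, 0.01% Triton X-100, pH 7.0 was preincubated 15 min at room temperature with compound. Then 40 uM arachidonic acid was added, 30 min. Hydroperoxide was read by Fe-XO absorbance ratio 573/405 nm.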
Hits are given with their value; i = inactive; ? = inconclusive; nt = no result shown. Unless noted, the call rests on the fitted dose curve; in most records, active means well fitted curve in the direction sought with a large enough effect; inconclusive means small, poorly fitted or top-dose-only effect, or another doubt; inactive means no such curve, though single readings can be large; an effect the other way counts as inactive or inconclusive.

SMILES	LDHA block	Nrf2 ARE act	IDH1 R132H inh	A549 viability	Nrf2 block	12-LOX inh
O=C1N(Cc2ccccn2)C[C@H]2CN(C3CCC3)CCN12	nt	nt	nt	nt	nt	i
CC(=O)O[C@H]1[C@H]2O[C@]23[C@@H]2CC[C@]4(O)C[C@@H](O)CC[C@]4(C)C2CC[C@]3(C)[C@H]1c1ccc(=O)oc1 (stereo not given in full)	i	i	i	?	0.058µM	i
N#Cc1cccc(NC(=O)NC[C@H]2C[C@@H]3CCN2C[C@@H]3CN2CCN(c3ccc(F)cc3)CC2)c1	nt	nt	nt	nt	nt	i
CCCOc1ccc(C(=O)Nc2ccc(-c3cc4ccccc4oc3=O)c(C)c2)cc1	i	i	i	i	5.8µM	i
COc1cc(O)c(C(=O)O)c(-c2cc(O)c(O)cc2C)c1	i	i	i	i	i	3.2µM
Nc1cccc(-c2cn(C[C@H]3CC4CCN3C[C@@H]4C(=O)NC3CC3)nn2)c1 (stereo not given in full)	nt	nt	nt	nt	nt	i
Clc1ccc(N2CCN(CC3[C@H]4CNC[C@@H]34)CC2)nc1 (stereo not given in full)	nt	nt	nt	nt	nt	32µM
CCOC(=O)[C@]12Cc3cc(Cl)ccc3[C@H]1N(C1CCCCC1)C(=O)c1cc(OC)ccc12	i	i	nt	nt	nt	45µM
CCOC(=O)[C@]12Cc3ccc(C)cc3[C@H]1N(C1CCCCC1)C(=O)c1ccccc12	i	i	nt	nt	nt	?
COc1ccc(C(=O)Nc2cccc(S(=O)(=O)NCc3ccco3)c2)cc1	i	i	i	i	?	i
CC[N+](C)(CC)CCCOC(=O)C(O)(c1ccccc1)C1CCCCC1 (stereo not given)	-82	i	i	i	nt	i
Cc1cccc(C(=O)N2CCC(=O)CC2)c1	i	nt	nt	nt	nt	i
CC1(C)c2[nH]c3ccccc3c2C[C@H]2C(=O)N(Cc3ccccc3F)C(=O)N21	i	i	nt	?	23µM	i
Cc1nc(-c2ccccc2Br)cc([C@H]2CN3CC[C@H]2C[C@@H]3CNC(=O)Nc2ccc(Cl)cc2)n1	nt	nt	nt	nt	nt	i
COc1cc(CNC2CN3CCC2CC3)cc(Cl)c1OCc1ccccc1Cl (stereo not given)	i	nt	nt	nt	nt	?
COc1cc2c(cc1OCc1ccccc1)NC(=O)C21CCN(c2ccccn2)CC1	nt	nt	nt	nt	nt	i
Cc1ccccc1CN1CCN(Cc2cccc(F)c2)CC1	i	nt	nt	nt	nt	0.11µM
CCOC(=O)[C@]12Cc3ccc(C)cc3[C@H]1N(C1CCCCC1)C(=O)c1cc(OC)ccc12	i	i	nt	nt	nt	56µM
CCN(CC)C(=O)c1ccc(NC(=O)c2cccc(C(F)(F)F)c2)cc1	i	i	i	i	i	i
Cc1sc2c(c1C)C(c1ccc(F)cc1)=NCC(=O)N2CC(=O)Nc1ccc(F)cc1F	i	nt	nt	nt	nt	?
CCOC(=O)[C@]12Cc3cc(Cl)ccc3[C@H]1N(C)C(=O)c1cc(OC)ccc12	i	i	nt	nt	nt	?
Cc1cccc(CN2C[C@@H]3C[C@H]2C(=O)N(C)c2ccccc2O3)n1	nt	nt	nt	nt	nt	i
Cc1ccc(C(=O)N2[C@H]3CC[C@@H]2c2cnc(-c4ccc(F)cc4)nc2C3)cn1	nt	nt	nt	nt	nt	40µM
O=C(NC1CCSC1=O)c1cccs1 (stereo not given)	i	nt	nt	nt	nt	i
Fc1ccc(CN2CCN(Cc3cccc(F)c3)CC2)cc1	i	nt	nt	nt	nt	?
SMILES	LDHA block	Nrf2 ARE act	IDH1 R132H inh	A549 viability	Nrf2 block	12-LOX inh
CCOC(=O)[C@]12Cc3cc(C)ccc3[C@H]1N(C1CCCCC1)C(=O)c1ccccc12	i	i	nt	nt	nt	50µM
Cc1ccc(S(=O)(=O)NC[C@H]2C[C@@H]3CCN2C[C@@H]3CN2CCc3ccccc32)cc1	nt	nt	nt	nt	nt	i
CCCCCCC(=O)N/N=C/c1c(O)n(CCCC)c(=S)[nH]c1=O	i	i	i	i	21µM	?
CCN1CCN(S(=O)(=O)c2ccc(Cl)c(C(=O)Nc3ccc(C(=O)N(CC)CC)cc3)c2)CC1	i	i	i	i	?	20µM
CC1(C)c2[nH]c3ccccc3c2C[C@@H]2C(=O)N(Cc3ccccc3F)C(=O)N21	i	i	nt	i	i	i
COc1ccc(-c2nc(NC(=O)Cn3c(=O)oc4ccccc43)sc2C)cc1	i	i	i	i	18µM	i

Bioassay records: PubChem BioAssay, National Center for Advancing Translational Sciences (NCATS)
